Design in all cases: scale not given: direction of the effect not stated beside the values
Test [1] has as its target Protein translocase subunit SecA (Escherichia coli (strain K12)) (UniProt P10408). In words: Assay to Identify E. coli SecA ATPase Inhibitors. The format is functional. To be noted: 30 µM.
In test [2] the target is T1, Ubiquitin-activating enzyme e1, putative (Leishmania donovani (strain BPK282A1)) (UniProt E9BSI1).
T1 sequence (whole entry): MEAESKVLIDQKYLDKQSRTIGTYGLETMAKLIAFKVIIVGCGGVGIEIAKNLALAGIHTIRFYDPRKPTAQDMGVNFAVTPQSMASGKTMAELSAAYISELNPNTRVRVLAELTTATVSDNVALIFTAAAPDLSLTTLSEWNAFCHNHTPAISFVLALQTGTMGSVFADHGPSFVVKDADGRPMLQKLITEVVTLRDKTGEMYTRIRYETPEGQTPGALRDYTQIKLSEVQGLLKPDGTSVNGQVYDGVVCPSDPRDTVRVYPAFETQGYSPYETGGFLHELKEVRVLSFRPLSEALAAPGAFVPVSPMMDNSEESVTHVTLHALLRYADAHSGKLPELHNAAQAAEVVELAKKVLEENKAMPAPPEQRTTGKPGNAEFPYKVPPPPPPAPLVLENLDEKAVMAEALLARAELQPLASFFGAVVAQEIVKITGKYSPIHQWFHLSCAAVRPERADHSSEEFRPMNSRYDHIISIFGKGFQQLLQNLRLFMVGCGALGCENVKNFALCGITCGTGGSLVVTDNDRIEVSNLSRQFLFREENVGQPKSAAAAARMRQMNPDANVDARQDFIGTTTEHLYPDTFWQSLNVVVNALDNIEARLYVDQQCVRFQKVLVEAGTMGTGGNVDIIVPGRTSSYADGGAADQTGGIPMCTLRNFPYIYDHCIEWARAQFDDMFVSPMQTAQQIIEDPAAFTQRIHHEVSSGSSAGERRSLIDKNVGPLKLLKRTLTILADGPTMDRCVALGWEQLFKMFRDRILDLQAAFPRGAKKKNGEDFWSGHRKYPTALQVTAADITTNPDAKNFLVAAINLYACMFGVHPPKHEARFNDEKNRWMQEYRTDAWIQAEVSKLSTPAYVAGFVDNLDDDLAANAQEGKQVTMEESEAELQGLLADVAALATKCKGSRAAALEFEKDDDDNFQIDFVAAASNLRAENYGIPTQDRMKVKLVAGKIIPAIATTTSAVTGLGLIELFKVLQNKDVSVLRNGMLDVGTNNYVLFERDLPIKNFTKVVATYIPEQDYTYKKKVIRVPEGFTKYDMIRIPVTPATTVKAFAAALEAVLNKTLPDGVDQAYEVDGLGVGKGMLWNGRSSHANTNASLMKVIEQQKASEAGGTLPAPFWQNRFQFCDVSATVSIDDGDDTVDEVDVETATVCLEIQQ
As to the kind of experiment: Leishmania donovani Ubiquitin Activating Enzyme (LdE1). The format is functional. As to conditions: 30 µM.

In test [3] the target is AMP-activated protein kinase, AMPK (Homo sapiens) (UniProt P54646+O43741+P54619+Q9UGJ0+Q9Y478+Q13131+Q9UGI9). In words: AMP-dependent Kinase enzyme assay. An in vitro enzyme assay that detects ADP turnover that is directly proportional to AMPK activity. This uses naive AMPK that is activated during the assay with MK-8722. The format is functional. As to conditions: 30 µM.

Test [4] concerns the target Sialic acid-binding Ig-like lectin 9 (Homo sapiens) (UniProt Q9Y336). In words: Hs-Siglec9 ALPHAscreen SOP 20170721. As to conditions: 10 µM. (In general: Alpha assays give light when donor and acceptor beads are brought close together.)
Test [5] relates to Trypanosoma cruzi. As to the kind of experiment: Trypanosoma cruzi phosphomannomutase and mannose-1-phosphate guanylyltransferase assay. To be noted: 10 µM. The test is classed as functional.
Test [6] deals with T2, Arginase-2, mitochondrial (Homo sapiens) (UniProt P78540).
T2 sequence (whole entry): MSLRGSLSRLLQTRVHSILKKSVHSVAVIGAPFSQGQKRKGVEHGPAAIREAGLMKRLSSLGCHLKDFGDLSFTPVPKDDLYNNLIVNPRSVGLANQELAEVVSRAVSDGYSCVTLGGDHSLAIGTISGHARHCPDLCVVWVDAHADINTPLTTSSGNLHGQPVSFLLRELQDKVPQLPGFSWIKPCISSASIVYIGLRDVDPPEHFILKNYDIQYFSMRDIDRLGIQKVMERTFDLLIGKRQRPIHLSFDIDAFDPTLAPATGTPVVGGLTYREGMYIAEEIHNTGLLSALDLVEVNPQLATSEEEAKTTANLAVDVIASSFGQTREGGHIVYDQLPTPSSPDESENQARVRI
In words: in vitro enzyme assay to detect the production of urea directly proportional to the activity of Arginase II. Note: in the data most compounds retested in dose-response had high values. The test is classed as functional. As to conditions: 33.3 µM.

Test [7] concerns the target T3, Proteasome subunit beta (Trypanosoma cruzi) (UniProt O96673).
T3 sequence (whole entry): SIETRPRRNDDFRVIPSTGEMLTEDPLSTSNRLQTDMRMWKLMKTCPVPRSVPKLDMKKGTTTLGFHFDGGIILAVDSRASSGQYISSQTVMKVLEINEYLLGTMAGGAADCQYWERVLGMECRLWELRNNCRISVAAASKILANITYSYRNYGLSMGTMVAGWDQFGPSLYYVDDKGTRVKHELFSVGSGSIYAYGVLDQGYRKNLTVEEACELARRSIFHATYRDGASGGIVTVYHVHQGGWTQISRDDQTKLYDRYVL
In words: Trypanosoma cruzi proteasome chymotrypsin-like activity (TcProtChymo) assay. Note: in the data most compounds retested in dose-response had high values. The test is classed as functional. To be noted: 9.37 µM.

For test [8], the species on record is Homo sapiens. As to the kind of experiment: To identify inhibition of the IFN signalling (Jak-Stat) pathway via expression of an eGFP reporter gene under the control of an IFN-stimulated response element (ISRE) containing MxA promoter. To be noted: 30 µM. The test is classed as functional. (In general: Reporter assays use an easily measured gene product as a stand-in for the process of interest.)

Test [9] addresses T4, Tyrosyl-tRNA synthetase, putative (Trypanosoma cruzi (strain CL Brener)) (UniProt Q4DSP6).
T4 sequence (whole entry): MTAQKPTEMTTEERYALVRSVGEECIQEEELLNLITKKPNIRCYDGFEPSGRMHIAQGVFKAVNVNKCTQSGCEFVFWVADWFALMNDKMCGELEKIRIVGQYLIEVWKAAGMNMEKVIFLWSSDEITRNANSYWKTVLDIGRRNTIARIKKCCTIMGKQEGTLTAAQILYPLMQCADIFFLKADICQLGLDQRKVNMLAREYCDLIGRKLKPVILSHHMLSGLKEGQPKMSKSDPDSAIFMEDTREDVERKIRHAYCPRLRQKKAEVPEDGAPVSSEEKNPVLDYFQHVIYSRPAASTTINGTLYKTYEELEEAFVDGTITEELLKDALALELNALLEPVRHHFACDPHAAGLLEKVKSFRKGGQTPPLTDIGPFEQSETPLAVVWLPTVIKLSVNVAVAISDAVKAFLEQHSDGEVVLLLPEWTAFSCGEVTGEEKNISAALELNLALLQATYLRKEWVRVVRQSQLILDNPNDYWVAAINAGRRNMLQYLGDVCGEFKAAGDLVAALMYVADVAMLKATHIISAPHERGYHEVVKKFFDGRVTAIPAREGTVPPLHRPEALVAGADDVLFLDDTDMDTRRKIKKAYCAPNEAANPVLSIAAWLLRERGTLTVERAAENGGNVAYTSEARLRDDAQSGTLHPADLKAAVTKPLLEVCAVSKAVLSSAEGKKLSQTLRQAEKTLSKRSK
As to the kind of experiment: Trypanosoma cruzi tyrosyl tRNA synthetase (TcYRS) _High Tyrosine SOP. Note: in the data most compounds retested in dose-response had high values. The test is classed as functional. To be noted: 30 µM.

Test [10] has as its target T4, Tyrosyl-tRNA synthetase, putative (Trypanosoma cruzi (strain CL Brener)). As to the kind of experiment: Trypanosoma cruzi tyrosyl tRNA synthetase (TcYRS) SOP. The test is classed as functional. To be noted: 30 µM.
The target of test [11] is Chromo domain-containing protein 1 (Saccharomyces cerevisiae (strain ATCC 204508 / S288c) (Baker's yeast)) (UniProt P32657). In words: ScCHD-1 Enzyme Inhibition Assay. Note: in the data most compounds retested in dose-response had high values. The format is functional. To be noted: 30 µM.

For some of these results: Measured potencies and affinities stand elsewhere.

Sialic acid-binding Ig-like lectin 9 (Homo sapiens), sequence (Q9Y336 whole entry): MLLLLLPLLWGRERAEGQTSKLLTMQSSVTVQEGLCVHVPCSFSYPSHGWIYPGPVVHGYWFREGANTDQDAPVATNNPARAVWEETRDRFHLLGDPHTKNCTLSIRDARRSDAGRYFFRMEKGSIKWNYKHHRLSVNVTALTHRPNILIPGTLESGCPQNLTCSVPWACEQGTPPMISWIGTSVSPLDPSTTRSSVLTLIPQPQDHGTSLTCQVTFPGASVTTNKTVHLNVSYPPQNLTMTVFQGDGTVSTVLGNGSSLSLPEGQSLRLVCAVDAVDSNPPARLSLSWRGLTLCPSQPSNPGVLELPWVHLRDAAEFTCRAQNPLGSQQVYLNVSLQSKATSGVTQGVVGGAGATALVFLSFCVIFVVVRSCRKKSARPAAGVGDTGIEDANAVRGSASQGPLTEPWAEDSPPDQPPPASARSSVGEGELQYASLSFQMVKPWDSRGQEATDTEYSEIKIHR
Chromo domain-containing protein 1 (Saccharomyces cerevisiae (strain ATCC 204508 / S288c) (Baker's yeast)), sequence (P32657 whole entry, the tested form may be a part): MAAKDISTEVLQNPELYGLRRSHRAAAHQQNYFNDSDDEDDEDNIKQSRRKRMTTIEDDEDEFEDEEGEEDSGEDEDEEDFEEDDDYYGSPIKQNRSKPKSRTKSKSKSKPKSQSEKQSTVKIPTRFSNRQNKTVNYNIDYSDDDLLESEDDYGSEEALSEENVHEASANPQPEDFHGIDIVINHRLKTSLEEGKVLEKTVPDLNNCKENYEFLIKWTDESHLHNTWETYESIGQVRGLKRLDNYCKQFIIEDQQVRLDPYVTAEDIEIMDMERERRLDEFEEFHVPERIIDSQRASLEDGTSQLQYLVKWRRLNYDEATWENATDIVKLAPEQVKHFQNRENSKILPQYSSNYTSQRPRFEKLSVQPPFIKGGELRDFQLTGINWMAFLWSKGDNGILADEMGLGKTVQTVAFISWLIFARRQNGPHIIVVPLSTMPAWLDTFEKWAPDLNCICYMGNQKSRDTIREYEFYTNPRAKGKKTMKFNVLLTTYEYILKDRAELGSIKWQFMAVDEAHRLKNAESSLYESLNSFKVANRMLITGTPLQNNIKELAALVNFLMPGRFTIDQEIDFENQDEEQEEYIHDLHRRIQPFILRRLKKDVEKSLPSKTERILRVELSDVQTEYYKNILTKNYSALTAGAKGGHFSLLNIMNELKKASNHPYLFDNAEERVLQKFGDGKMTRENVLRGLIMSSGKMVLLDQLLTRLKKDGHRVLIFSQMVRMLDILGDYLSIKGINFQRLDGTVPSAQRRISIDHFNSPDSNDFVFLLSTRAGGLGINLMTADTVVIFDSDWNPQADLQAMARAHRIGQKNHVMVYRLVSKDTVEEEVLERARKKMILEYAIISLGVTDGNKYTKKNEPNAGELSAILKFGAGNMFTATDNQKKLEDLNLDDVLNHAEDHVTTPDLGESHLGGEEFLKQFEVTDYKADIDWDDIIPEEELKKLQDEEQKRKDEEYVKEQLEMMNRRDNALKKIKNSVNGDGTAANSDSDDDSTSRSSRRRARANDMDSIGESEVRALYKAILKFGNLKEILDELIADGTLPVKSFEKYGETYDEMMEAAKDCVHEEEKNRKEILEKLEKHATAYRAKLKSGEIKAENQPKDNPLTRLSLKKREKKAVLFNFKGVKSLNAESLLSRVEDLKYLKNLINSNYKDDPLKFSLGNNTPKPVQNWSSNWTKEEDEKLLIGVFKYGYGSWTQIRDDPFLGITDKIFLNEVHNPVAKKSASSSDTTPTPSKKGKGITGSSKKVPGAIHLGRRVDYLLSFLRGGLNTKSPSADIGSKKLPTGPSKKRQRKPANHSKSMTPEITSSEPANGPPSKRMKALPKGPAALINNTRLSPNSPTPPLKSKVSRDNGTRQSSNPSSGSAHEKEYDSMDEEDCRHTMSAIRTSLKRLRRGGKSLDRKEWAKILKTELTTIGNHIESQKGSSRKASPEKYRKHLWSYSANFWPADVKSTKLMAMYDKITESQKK
Protein translocase subunit SecA (Escherichia coli (strain K12)), sequence (P10408 whole entry): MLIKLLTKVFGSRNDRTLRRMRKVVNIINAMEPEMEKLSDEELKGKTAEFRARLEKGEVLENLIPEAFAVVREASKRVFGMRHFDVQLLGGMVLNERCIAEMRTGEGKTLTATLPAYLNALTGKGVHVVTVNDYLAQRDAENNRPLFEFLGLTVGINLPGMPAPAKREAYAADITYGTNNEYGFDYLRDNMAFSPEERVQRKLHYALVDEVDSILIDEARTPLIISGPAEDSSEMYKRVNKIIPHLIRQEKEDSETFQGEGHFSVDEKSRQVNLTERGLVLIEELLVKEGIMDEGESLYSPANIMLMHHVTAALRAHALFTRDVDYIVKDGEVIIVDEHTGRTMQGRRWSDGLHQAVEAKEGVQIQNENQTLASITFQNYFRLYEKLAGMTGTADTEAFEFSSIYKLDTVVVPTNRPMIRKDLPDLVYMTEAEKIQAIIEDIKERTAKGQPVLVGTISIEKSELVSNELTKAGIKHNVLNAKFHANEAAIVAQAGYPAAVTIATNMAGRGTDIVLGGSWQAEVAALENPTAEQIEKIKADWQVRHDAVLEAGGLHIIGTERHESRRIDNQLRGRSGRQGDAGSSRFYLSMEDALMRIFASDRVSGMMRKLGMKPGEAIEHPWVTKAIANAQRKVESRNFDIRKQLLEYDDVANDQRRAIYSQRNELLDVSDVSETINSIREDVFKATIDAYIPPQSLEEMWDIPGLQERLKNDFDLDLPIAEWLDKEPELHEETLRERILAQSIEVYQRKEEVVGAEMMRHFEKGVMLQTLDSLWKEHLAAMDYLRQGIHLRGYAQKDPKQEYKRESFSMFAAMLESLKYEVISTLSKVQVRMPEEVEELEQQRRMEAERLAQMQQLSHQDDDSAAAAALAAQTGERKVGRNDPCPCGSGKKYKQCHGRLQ

`CCn1cnnc1CNC(=O)c1cc(Cl)ccc1OC`: the Percent Effect in [1] was -2.18%; in test [2], 8.86%; in test [3] it was 8.8%; in test [4], -1.08%; in test [5] it was -2.56%; in test [6], 3.66%. Also, the Percent Effect in test [7] is 11.2%; in test [8], 7.84%; in test [9] it was 9.38%; in test [10] it was 15.2%; in [11] it was -11.8%.
In the case of `Cn1ccnc1CN1CCN(CC(=O)NCC(F)(F)F)CC1`, the Percent Effect is -2.81% in test [1]; 5.41% in test [2]; -5.23% in test [3]; 3.2% in [4]; -0.66% in test [5]; -4.01% in [6]. For the same compound, the Percent Effect was 0% in test [7]; 11.1% in [8]; 0.493% in [9]; 6.17% in test [10]; -3% in test [11].
As for `O=C(C1CCOCC1)N1C[C@@H]2[C@@H](C1)OCC(=O)N2CC1CC1`, the Percent Effect in test [1] is -1.53%; in test [2], -192%; in [3], 0.601%; in [4], -6.86%; in [5] it was -19.1%; in test [6], 0.319%. Further, the Percent Effect in test [7] is 19.2%; in [8] it was -0.484%; in test [9], -222%; in [10] it was -451%; in [11] it was -3.21%.
For the compound `CN(CCC#N)C(=O)CCOc1cccc(F)c1`, the Percent Effect is -2.84% in test [1]; 10.5% in [2]; 0.343% in test [3]; -8.13% in test [4]; -0.876% in test [5]; -4.73% in test [6]. In addition, the Percent Effect in test [7] was 10.3%; in test [8], 20.8%; in test [9], 3.19%; in [10] it was 10.4%; in test [11] it was -3.22%.
As for `CCn1nc(C)c2nc(C(C)C)nc(N3CCCCC3)c21`, the Percent Effect was -3.55% in test [1]; 2.6% in [2]; 1.61% in [3]; 3.47% in test [4]; -5.8% in test [5]; -9.65% in [6]. Moreover, the Percent Effect in [7] was 1.5%; in [8] it was 5.04%; in test [9] it was 3.23%; in [10], 6.17%; in test [11] it was -0.27%.
As to `Cc1cc(C)n(CC2CN(CC(=O)NC3CCCC3)CCO2)n1` (stereo unspecified), the Percent Effect was -8.44% in [1]; 7.79% in test [2]; 2.32% in test [3]; -3.15% in test [4]; -8.24% in test [5]; -0.712% in [6]. In addition, the Percent Effect is 2.03% in test [7]; 32.3% in test [8]; 1.94% in test [9]; 2.44% in [10]; -5.73% in test [11].
`CCc1nnc2n1CCN(C(=O)Cc1csc(-c3ccco3)n1)C2`: the Percent Effect was -4.35% in test [1]; 15.2% in [2]; -5.8% in test [3]; 9.4% in test [4]; -1.04% in test [5]; 3.8% in test [6]. Also, the Percent Effect is 8.76% in [7]; 13.3% in test [8]; 4.43% in [9]; 11.4% in [10]; -4.32% in [11].
For the compound `Cc1ccc(=O)n(CC2(O)CCN(Cc3cc(C)c(O)c(C)c3)CC2)n1`, the Percent Effect is -6.97% in [1]; 23% in test [2]; -6.19% in [3]; 7.09% in test [4]; 6.52% in [5]; -2.55% in [6]. Besides, the Percent Effect in test [7] was 13.3%; in test [8], -3.64%; in test [9], 2.15%; in [10], 14.3%; in [11], 45.6%.
In the case of `CCc1ncc2c(n1)CN(CC(=O)NCCOc1ccccc1)CC2`, the Percent Effect in [1] was -4.72%; in [2], 7.89%; in test [3], -23.5%; in test [4], -1.72%; in test [5], 1.21%; in test [6], -1.44%. Moreover, the Percent Effect in test [7] is -5.84%; in test [8] it was -22.3%; in [9], 11.3%; in test [10], 6.17%; in test [11], 1.38%.
With `CC(C)CS(=O)(=O)N1C[C@H]2C[C@H](C(=O)NCc3ccccc3)[C@@H](C1)O2`, the Percent Effect in test [1] was 1.12%; in [2], 9.33%; in [3] it was 4.22%; in [4] it was -2.68%; in [5] it was -10%; in [6] it was 0.88%. The Percent Effect was 13.3% in test [7]; 2.72% in test [8]; 3.17% in test [9]; 2.56% in test [10]; -5.74% in test [11].
Take `CC(C)c1cc(NC(=O)c2ccc(NC3CC3)nc2)[nH]n1`: the Percent Effect in [1] is -5.31%; in test [2], 13%; in test [3], 111%; in test [4], 10.4%; in test [5], 8.24%; in test [6] it was -6.05%. Moreover, the Percent Effect is 11.5% in test [7]; -1.61% in [8]; 7.77% in test [9]; 24.4% in [10]; -8.09% in test [11].
